# Test results reported in PubChem BioAssay (NCATS).
# “And” between values parts separate entries of the source, which are not always exact repeats. Equal entries are not always repeated. Results filed as inconclusive are left out. A call without a number means that no potency is given here. The source made the active and inactive calls. Unless noted, the call rests on the fitted dose curve; in most records, active means well fitted curve in the direction sought with a large enough effect; inconclusive means small, poorly fitted or top-dose-only effect, or another doubt; inactive means no such curve, though single readings can be large; an effect the other way counts as inactive or inconclusive.
# Columns and labels:
# [1] = molecular target: Voltage-gated inwardly rectifying potassium channel KCNH2 (Homo sapiens) (UniProt Q12809); assay: qHTS Assay for Small Molecule Inhibitors of the Human hERG Channel Activity (AID 588834);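 further: lower thallium flux fluorescence means stronger hERG block; nearly all actives have a fitted effect of over 50% in size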; further: potency means the concentration at half of the fitted maximal effect
# Voltage-gated inwardly rectifying potassium channel KCNH2 (Homo sapiens), sequence (Q12809 whole entry, looked up): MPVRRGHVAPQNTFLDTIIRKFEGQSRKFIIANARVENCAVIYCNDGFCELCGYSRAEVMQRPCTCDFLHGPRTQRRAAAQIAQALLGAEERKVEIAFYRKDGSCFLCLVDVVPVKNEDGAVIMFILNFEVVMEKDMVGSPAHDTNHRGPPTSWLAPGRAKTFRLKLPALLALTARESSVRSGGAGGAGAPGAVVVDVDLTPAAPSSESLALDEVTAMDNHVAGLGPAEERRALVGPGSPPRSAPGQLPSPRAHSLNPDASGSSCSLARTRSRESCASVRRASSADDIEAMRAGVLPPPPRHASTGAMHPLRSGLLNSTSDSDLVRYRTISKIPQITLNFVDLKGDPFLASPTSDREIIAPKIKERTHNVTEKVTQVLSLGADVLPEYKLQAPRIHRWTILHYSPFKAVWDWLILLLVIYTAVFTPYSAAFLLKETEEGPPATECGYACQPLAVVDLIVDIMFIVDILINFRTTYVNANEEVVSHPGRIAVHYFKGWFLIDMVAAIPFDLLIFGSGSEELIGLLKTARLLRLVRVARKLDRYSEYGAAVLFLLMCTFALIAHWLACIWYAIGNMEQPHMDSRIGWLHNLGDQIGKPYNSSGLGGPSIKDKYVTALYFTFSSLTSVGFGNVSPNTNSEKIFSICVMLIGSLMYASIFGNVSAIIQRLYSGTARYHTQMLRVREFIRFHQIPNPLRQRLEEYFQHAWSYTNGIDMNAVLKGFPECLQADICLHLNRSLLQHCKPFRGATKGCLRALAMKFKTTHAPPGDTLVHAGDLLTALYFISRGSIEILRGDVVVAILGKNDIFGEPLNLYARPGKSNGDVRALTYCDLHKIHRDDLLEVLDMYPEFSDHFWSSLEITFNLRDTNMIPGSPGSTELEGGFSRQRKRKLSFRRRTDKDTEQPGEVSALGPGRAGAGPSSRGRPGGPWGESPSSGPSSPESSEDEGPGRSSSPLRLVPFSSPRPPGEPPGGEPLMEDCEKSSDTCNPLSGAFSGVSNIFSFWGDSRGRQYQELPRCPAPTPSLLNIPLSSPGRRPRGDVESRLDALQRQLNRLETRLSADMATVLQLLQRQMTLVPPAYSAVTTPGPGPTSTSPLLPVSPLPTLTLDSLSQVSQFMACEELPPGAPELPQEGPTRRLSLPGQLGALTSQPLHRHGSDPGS
# Outline: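 Kinetic FDSS fluorescence; U2OS + hERG BacMam (~100 virus particles/cell); FluxOR Tl+ flux; ~10 min cpd; AC50 (Hill).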
# [2] = molecular target: Luciferin 4-monooxygenase (Photinus pyralis) (UniProt P08659); assay: Biochemical firefly luciferase enzyme assay for NPC (AID 624030); further: nearly all actives have a fitted effect of over 70% in size; further: potency means the concentration at half of the fitted maximal effect
# Luciferin 4-monooxygenase (Photinus pyralis), sequence (P08659 whole entry, looked up): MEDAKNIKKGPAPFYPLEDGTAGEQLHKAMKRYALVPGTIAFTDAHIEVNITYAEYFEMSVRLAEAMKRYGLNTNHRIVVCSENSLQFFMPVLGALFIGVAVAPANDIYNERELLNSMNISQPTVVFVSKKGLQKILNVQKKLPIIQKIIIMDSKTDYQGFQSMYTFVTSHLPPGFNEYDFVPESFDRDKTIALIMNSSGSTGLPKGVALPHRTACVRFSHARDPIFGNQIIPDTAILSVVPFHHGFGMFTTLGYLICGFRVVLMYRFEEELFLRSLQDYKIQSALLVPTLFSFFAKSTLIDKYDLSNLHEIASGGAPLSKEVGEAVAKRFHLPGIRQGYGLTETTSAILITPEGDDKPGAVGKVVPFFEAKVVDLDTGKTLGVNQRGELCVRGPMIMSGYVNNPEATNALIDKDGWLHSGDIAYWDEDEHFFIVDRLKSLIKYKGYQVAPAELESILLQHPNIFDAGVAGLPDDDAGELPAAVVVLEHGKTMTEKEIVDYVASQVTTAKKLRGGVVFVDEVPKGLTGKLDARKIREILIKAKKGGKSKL
# Outline: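 Direct inhibition of firefly luciferase enzyme (10 nM final, 50 mM Tris Acetate) assessed by luminescence within 5 minutes. Percent activity scaled between DMSO and PTC124 positive control, with concentration-effect curves classified by fit quality and response.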
# [3] = qHTS of Trypanosoma Brucei Inhibitors: LOPAC Validation (AID 624147)
# Outline: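 Luminescent Kinase-Glo Plus end-point after 45 min room-temperature reaction of T. brucei pyruvate kinase started with 130 uM ADP (final). Buffer TEA 50 mM pH 7.2 with KCl, MgCl2, BSA, Tween-20; titration-based qHTS with fitted concentration-effect curves.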
# [4] = molecular target: Glucagon-like peptide 1 receptor (Homo sapiens) (UniProt P43220); assay: qHTS of GLP-1 Receptor Agonists: LOPAC Validation (AID 624148);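 further: luminescence from a luciferase reporter switched on by cAMP; higher luminescence signal means agonism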
# Glucagon-like peptide 1 receptor (Homo sapiens), sequence (P43220 whole entry, looked up): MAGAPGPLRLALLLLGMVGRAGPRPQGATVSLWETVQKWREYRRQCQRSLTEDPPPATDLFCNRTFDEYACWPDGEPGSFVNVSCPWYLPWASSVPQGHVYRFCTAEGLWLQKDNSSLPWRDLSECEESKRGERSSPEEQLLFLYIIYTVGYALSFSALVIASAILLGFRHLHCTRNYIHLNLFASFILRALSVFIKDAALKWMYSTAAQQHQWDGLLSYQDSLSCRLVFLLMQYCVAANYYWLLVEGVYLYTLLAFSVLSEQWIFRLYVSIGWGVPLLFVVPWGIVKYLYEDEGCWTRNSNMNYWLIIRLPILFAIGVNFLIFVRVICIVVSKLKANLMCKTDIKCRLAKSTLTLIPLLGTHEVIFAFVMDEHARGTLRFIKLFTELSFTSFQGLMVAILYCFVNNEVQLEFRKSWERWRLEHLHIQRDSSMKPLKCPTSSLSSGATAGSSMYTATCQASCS
# Outline: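 Agonism scored as increased luciferase luminescence driven by cAMP in HEK293 clones carrying GLP-1R. Cells settled 12 hours, received compound for 4-6 hr at 37 deg C, 5% CO2, and were read after 12 min detection reagent at RT.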
# [5] = qHTS of Nrf2 Activators: LOPAC Validation (AID 624149)
# Outline: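 Luminescence read-out of ARE-luciferase activation: AREc32_Fluc cells treated with compounds for 24 hr at 37 deg C, then lysed with Steady-Glo for 30 min at room temperature before reading.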
# [6] = HTS Assay for Allosteric Antagonists of the Human D2 Dopamine Receptor: Hit Validation in HTRF (AID 624455);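 further: stable D1 dopamine receptor cell line scored for blocking the D1 response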
# Outline: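 First, antagonism was screened by calcium flux in a force-coupled, inducible Hek293 Trex D2 line challenged with EC80 dopamine. Hits then went into an HTRF assay in cells stably expressing D1, testing inhibition of the D1 response.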
# [7] = molecular target: Glutaminase kidney isoform, mitochondrial (Homo sapiens) (UniProt O94925); assay: qHTS for Inhibitors of Glutaminase (GLS): LOPAC Validation (AID 624146); further: nearly all actives have a fitted effect of over 60% in size; further: potency means the concentration at half of the fitted maximal effect
# Glutaminase kidney isoform, mitochondrial (Homo sapiens), sequence (O94925 whole entry, looked up, canonical isoform): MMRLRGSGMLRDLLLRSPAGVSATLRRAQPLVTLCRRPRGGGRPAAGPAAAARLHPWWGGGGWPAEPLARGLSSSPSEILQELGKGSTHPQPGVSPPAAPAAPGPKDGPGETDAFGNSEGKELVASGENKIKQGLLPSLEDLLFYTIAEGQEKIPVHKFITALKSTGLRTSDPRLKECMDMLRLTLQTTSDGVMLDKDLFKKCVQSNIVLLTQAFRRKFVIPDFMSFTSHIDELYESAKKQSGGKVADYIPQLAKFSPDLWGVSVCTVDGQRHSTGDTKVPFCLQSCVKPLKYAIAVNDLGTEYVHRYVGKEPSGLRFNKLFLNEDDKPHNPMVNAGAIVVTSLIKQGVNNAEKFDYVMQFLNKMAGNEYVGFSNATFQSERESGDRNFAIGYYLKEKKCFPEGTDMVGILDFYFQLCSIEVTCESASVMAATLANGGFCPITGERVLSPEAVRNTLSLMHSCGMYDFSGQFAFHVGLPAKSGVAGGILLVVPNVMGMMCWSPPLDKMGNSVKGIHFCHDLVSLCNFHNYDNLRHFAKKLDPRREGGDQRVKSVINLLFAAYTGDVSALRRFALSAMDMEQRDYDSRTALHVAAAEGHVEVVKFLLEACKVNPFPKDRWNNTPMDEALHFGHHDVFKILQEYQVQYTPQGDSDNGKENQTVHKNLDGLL
# Outline: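 Read-out is an Amplex red fluorescence increase coupled through glutamate oxidase and HRP, measured before and after 30 min room-temperature incubation. hKGA is in 45 mM KH2PO4 (pH 8.2) with 0.02% Tween-20; glutamine added as 1mM solution.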
# [8] = S16 Schwann cell viability assay (CellTiter-Glo assay) (AID 624031);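 further: cellular ATP luminescence as a viability measure; nearly all actives have a fitted effect of over 70% in size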
# Outline: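 Native S16 rat Schwann cells, 500-750 cells/well in DMEM with 10% FBS, dosed with compound after overnight culture and incubated 24h at 37 degree Celsius/5% CO2. Viability by CellTiter-Glo luminescence; % activity normalized to no-cell wells and DMSO-treated cells.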
# [9] = S16 Schwann cell PMP22 intronic element beta-lactamase assay (AID 624044; calls by dose curve; further: nearly all actives have a fitted effect of over 15% in size; further: potency means the concentration at half of the fitted maximal effect)
# Outline: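 Rat S16 Schwann cells with beta-Lac driven by a PMP22 intronic element, compound-treated 24 h at 37 °C. LiveBLAzer FRET B/G read: 460 nm normalized to potassium clavulanate vs DMSO; 535 nm FRET as viability; concentration-effect curves classified.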
# [10] = qHTS assay for small molecule agonists of the antioxidant response element (ARE) signaling pathway (AID 651741; active means well fitted activation curve with a large enough effect in the signal ratio; the % refers to the signal ratio; further: potency means the concentration at half of the fitted maximal effect)
# Outline: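 Quantitative HTS in HepG2 cells stably expressing an ARE-beta-lactamase reporter; 16 h compound exposure at 37 C, followed by 2 h room-temperature incubation with LiveBLAzer B/G FRET substrate and fluorescence measurement.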
# [11] = qHTS assay for small molecule activators of the p53 signaling pathway (AID 651743; active means well fitted activation curve with a large enough effect in the signal ratio, not every such curve was filed as active; the % refers to the signal ratio; further: potency means the concentration at half of the fitted maximal effect); conditions: HCT-116 p53RE-bla, beta-lactamase FRET ratio, 16 h; activation: stronger effect = higher value
# Outline: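 Read-out is fluorescence intensity from the LiveBLAzer B/G FRET substrate, added for 2 hours at room temperature after HCT-116 p53RE-bla cells had been incubated with compounds for 16 hours at 37 C.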
# [12] = S16 Schwann cell PMP22 intronic element firefly luciferase assay (AID 624032); further: nearly all actives have a fitted effect of over 30% in size
# Outline: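 Luciferase reporter of PMP22 intronic-element expression in stably transfected S16 rat Schwann cells, read by ONE-Glo luminescence after 24 h compound exposure at 37 C. Activity scaled between DMSO (0%) and positive-control PTC124; concentration-effect curves quality-classified.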
# [13] = qHTS Assay for Identification of Small Molecule Agonists for NFkB Signaling Pathway. (AID 624478);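 further: compounds tested together with TNF alpha at its EC50 of 10 pM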
# Outline: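 ME-180 cervical carcinoma, stable NFkB-RE beta-lactamase reporter; 1000 cells/well, overnight attachment; cpd + TNF alpha 10 pM final, 5 h 37 C; LiveBLAzer 2 h RT; FRET 460/530 nm, ex 405 nm.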
# [14] = Cell Proliferation Assay against the TMD8 Cell Line (AID 651645); conditions: TMD8 DLBCL cell line proliferation/viability; at 46.1 µM (top of the series) unless noted;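 further: cells exposed to compound for 48 h before reading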
# Outline: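 Viability by CellTiter-Glo after 48 h compound exposure of 500 log-phase TMD8 cells per well (RPMI, 5% FBS). Percent activity scaled between DMSO (100%) and 9.2 uM final bortezomib (0%).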
# [15] = Cell Proliferation Assay against the HBL1 Cell Line (AID 651646); conditions: HBL1 DLBCL cells; at 46.1 µM (top of the series) unless noted;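 further: cells exposed to compound for 48 h before reading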
# Outline: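 Luminescent ATP read-out (CellTiter-Glo) after 48 h compound exposure of HBL1 cells at 37 °C; percent activity was scaled between DMSO as 100% and 9.2 uM bortezomib (final) as 0%.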
# [16] = Cytotoxicity counterscreen for NFkB agonists and antagonists (AID 624476);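 further: cells exposed to compound for 48 hours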
# [17] = qHTS Assay for Identification of Small Molecule Antagonists for NFkB Signaling Pathway. (AID 624479; calls by dose curve;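 further: pathway stimulated with TNF alpha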; further: potency means the concentration at half of the fitted maximal effect)
# [18] = Cell Proliferation Assay against the TMD8 Cell Line (Caspase readout at 16 hrs) (AID 651712)
# Outline: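 Apoptotic response of TMD8 cells was judged from caspase 3/7 activation following a 16 hour compound incubation at 37 °C. Luminescent signal was converted to percent activity, with DMSO set as 0% and 9.2 uM final bortezomib as 100%.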
# [19] = Cell Proliferation Assay against the TMD8 Cell Line (Caspase readout at 8 hrs) (AID 651713); further: potency means the concentration at half of the fitted maximal effect
# Outline: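 Seed log-phase TMD8 cells, add compound by pin tool, incubate 8 h at 37C under 5% CO2, equilibrate to room temperature, add Caspase-Glo, wait 15 min, read luminescence; percent activity uses DMSO and 9.2 uM bortezomib controls.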
smiles,measurement,setting,value
COc1ccccc1N1CCN(CC(O)COc2cccc3ccccc23)CC1 (stereo unspecified),Potency,[1],3.16 µM (active) and 794 nM (active)
same,Potency,[2],inactive
same,Potency,[3],inactive
same,Potency,[4],inactive
same,outcome,[5],inactive
same,Potency,[6],inactive
COc1cc2c(c(OC)c1OC)-c1ccc(OC)c(=O)cc1[C@@H](NC(C)=O)CC2,Potency,[1],inactive
same,Potency,[2],inactive
same,Potency,[8],inactive
same,Potency,[7],inactive
same,Potency,[3],inactive
same,Potency,[4],inactive
same,outcome,[5],inactive
same,Potency,[6],inactive
O=C(Nc1ccc([N+](=O)[O-])cc1Cl)c1cc(Cl)ccc1O,Potency,[1],inactive
same,Potency,[2],0.114 µM (active)
same,Potency,[9],2.51 µM (active)
same,Potency,[7],inactive
same,Potency,[3],inactive
same,Potency,[4],inactive
same,outcome,[5],inactive
same,Potency,[6],inactive
same,Potency,[10],3.06 µM (active)
same,Potency,[11],0.891 µM (active)
Nc1ccn([C@H]2CC[C@@H](CO)O2)c(=O)n1,Potency,[1],inactive
same,Potency,[2],inactive
same,Potency,[7],inactive
same,Potency,[3],inactive
same,Potency,[4],inactive
same,outcome,[5],inactive
same,Potency,[6],inactive
same,Potency,[10],inactive
same,activation,[11],-0.413% (inactive) and 2.91% (inactive)
CCc1cccc2c3c([nH]c12)C(CC)(CC(=O)O)OCC3 (stereo unspecified),Potency,[1],inactive
same,Potency,[7],inactive
same,Potency,[3],inactive
same,Potency,[4],inactive
same,outcome,[5],inactive
same,Potency,[6],inactive
CCOC(=O)Nc1ccc(NCc2ccc(F)cc2)nc1N,Potency,[1],14.1 µM (active)
same,Potency,[2],inactive
same,Potency,[8],inactive
same,Potency,[9],inactive
same,Potency,[7],12.6 µM (active)
same,Potency,[3],inactive
same,Potency,[4],inactive
same,outcome,[5],inactive
same,Potency,[6],inactive
C[C@](N)(Cc1ccc(O)c(O)c1)C(=O)O,Potency,[1],inactive
same,Potency,[2],inactive
same,Potency,[8],inactive
same,Potency,[12],inactive
same,Potency,[7],inactive
same,Potency,[4],inactive
same,outcome,[5],inactive
same,Potency,[6],inactive
same,activation,[11],-5.22% (inactive)
COc1ccc2c(c1)c(CC(=O)O)c(C)n2C(=O)c1ccc(Cl)cc1,Potency,[1],inactive
same,Potency,[2],inactive
same,Potency,[7],inactive
same,Potency,[3],inactive
same,Potency,[4],inactive
same,outcome,[5],inactive
same,Potency,[6],inactive
same,activation,[11],-7.78% (inactive) and -10.3% (inactive)
CC(C)NCC(O)c1ccc(O)c(O)c1 (stereo unspecified),Potency,[1],inactive
same,Potency,[2],inactive
same,Potency,[8],inactive
same,Potency,[9],inactive
same,Potency,[3],inactive
same,outcome,[5],inactive
same,Potency,[6],inactive
O=c1[nH]cc(F)c(=O)[nH]1,Potency,[1],inactive
same,Potency,[2],inactive
same,Potency,[8],inactive
same,Potency,[7],inactive
same,Potency,[3],inactive
same,Potency,[4],inactive
same,outcome,[5],inactive
same,Potency,[6],inactive
CC1(CN2CCC(n3c(=O)[nH]c4ccccc43)CC2)OCc2ccccc2-n2cccc21 (stereo unspecified),Potency,[1],11.2 µM (active)
same,Potency,[2],inactive
same,outcome,[13],inactive
same,viability (% of control),[14],12.7%
same,"viability, percent of control",[15],6.74%
Cn1ccc2cc3c(cc21)CCN3C(=O)Nc1cccnc1,Potency,[1],inactive
same,Potency,[2],6.42 µM (active)
same,Potency,[12],inactive
same,Potency,[3],inactive
same,Potency,[4],inactive
same,outcome,[5],inactive
same,Potency,[6],inactive
same,Potency,[16],inactive
same,outcome,[13],inactive
same,Potency,[17],inactive
same,viability (% of control),[14],102%
same,"viability, percent of control",[15],88.1%
same,Potency,[18],inactive
same,Potency,[19],inactive
Cc1cc(C(C)(C)C)c(O)c(C)c1CC1=NCCN1,Potency,[1],11.2 µM (active)
same,Potency,[2],inactive
same,Potency,[8],inactive
same,Potency,[12],inactive
same,Potency,[3],inactive
same,Potency,[4],inactive
same,outcome,[5],inactive
same,Potency,[6],inactive
CC(C)C(=O)Nc1ccc([N+](=O)[O-])c(C(F)(F)F)c1,Potency,[1],inactive
same,Potency,[2],inactive
same,Potency,[8],inactive
same,Potency,[7],inactive
same,Potency,[3],inactive
same,Potency,[4],inactive
same,outcome,[5],inactive
same,Potency,[6],inactive
N[C@@H](Cc1c[nH]c2ccc(O)cc12)C(=O)O,Potency,[1],inactive
same,Potency,[8],inactive
same,Potency,[12],inactive
same,Potency,[9],inactive
same,Potency,[7],1.12 µM (active)
same,Potency,[3],inactive
same,Potency,[4],inactive
same,outcome,[5],inactive
same,Potency,[6],inactive
O=C(C1CCCCC1)N1CC(=O)N2CCc3ccccc3C2C1 (stereo unspecified),Potency,[1],inactive
same,Potency,[7],inactive
same,Potency,[3],inactive
same,Potency,[4],inactive
same,Potency,[6],inactive
O=c1c(O)c(-c2ccc(O)c(O)c2)oc2cc(O)cc(O)c12,Potency,[1],inactive
same,Potency,[8],inactive
same,Potency,[12],inactive
same,Potency,[9],inactive
same,Potency,[3],inactive
same,Potency,[4],inactive
same,Potency,[6],inactive
same,Potency,[16],inactive
same,outcome,[13],inactive
Fc1ccc([C@@H]2CCNC[C@H]2COc2ccc3c(c2)OCO3)cc1,Potency,[7],inactive
same,Potency,[3],inactive
same,Potency,[4],inactive
same,outcome,[5],inactive
same,Potency,[6],inactive
Cc1ccc(-c2cc(C(F)(F)F)nn2-c2ccc(S(N)(=O)=O)cc2)cc1,Potency,[2],inactive
same,Potency,[8],inactive
same,Potency,[9],inactive
same,outcome,[13],inactive
same,Potency,[17],43.2 µM (active)
same,viability (% of control),[14],57.7% [at 92.2 µM]
same,"viability, percent of control",[15],6.48% [at 92.2 µM]
same,Potency,[19],54 µM (active)
same,Potency,[10],66.8 µM (active)
